Laboratory results reported in PubChem BioAssay (EPA / NIEHS).
Several values for one entry are separate records, joined by “and”; a condition that tells them apart may be missing. Equal values may be shown once. Records with an inconclusive call do not appear. A structure can be active in one record and inactive in another. Activity calls are given as the source filed them. Rule for the calls, unless noted: active = hit-call score of the fitted dose curve at least 0.9, where 1 is the maximum; inconclusive = response in the unintended direction; inactive = score below 0.9.

Key:
[1] = CEETOX_H295R_ANDR: CeeTox H295R High-throughput Steroidogenesis Assay for Androstenedione (ANDR) (AID 2283436; active = hit-call score of the fitted dose curve at least 0.9, where 1 is the maximum; inactive = score below 0.9;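 note: human H295R adrenal cells exposed for 48 h with androstenedione measured in medium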); details: actives raise or lower the signal
Summary of the method: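 Steroidogenesis in H295R adrenal cells after 48 h dosing; androstenedione quantified by LC-MS/MS, with DMSO as negative control and baseline for bidirectional curve fitting.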

[2] = target: Estrogen receptor (Homo sapiens) (UniProt P03372); assay: OT_ERa_GFPERaERE_0120: Odyssey Thera (OT) 2-hour HeLa Transcription Induction Assay for Estrogen Receptor (AID 2283382)
Summary of the method: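 Two-hour compound treatment of HeLa cells preceded microscopy imaging of an inducible fluorescent reporter. Image-based quantification gave one endpoint, analysed for signal increase relative to DMSO controls.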

[3] = target: Retinoic acid receptor RXR-alpha (Homo sapiens) (UniProt P19793); assay: OT_NURR1_NURR1RXRa_0480: Odyssey Thera (OT) 8-hour HEK293T Protein Complementation Assay for Nurr1/retinoid X receptor (RXR) (AID 2283385)
Summary of the method: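 Gain in fluorescent complementation signal over DMSO, measured 8 hours after chemical dosing of human kidney HEK293T cells, indicated enhanced Nurr1–RXRα association.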

[4] = target: Retinoic acid receptor RXR-alpha (Homo sapiens) (UniProt P19793); assay: OT_NURR1_NURR1RXRa_1440: Odyssey Thera (OT) 24-hour HEK293T Protein Complementation Assay for Nurr1/retinoid X receptor (RXR) (AID 2283386)
Summary of the method: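 Cell-based binding reporter: HEK293T cells, 24 h exposure, fluorescence-detected fragment complementation, DMSO as baseline.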

[5] = target: Peroxisome proliferator-activated receptor gamma (Homo sapiens) (UniProt P37231); assay: OT_PPARg_PPARgSRC1_0480: Odyssey Thera (OT) 8-hour Protein-Complementation Assay for Peroxisome Proliferator-activated Receptor Gamma / SRC-1 Co-activator (AID 2283387);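 note: nuclear to cytoplasmic split Venus YFP fluorescence ratio reporting PPARg SRC-1 interaction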
Summary of the method: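 Read-out: 488 nm N/C fluorescence ratio from complemented Venus YFP fragments, ≥350 cells per image, gain-of-signal fitted against DMSO baseline. Fusions of PPARg/SRC-1 with IFP1/IFP2 expressed transiently in HEK293T; compounds applied 8 h.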

[6] = target: Peroxisome proliferator-activated receptor gamma (Homo sapiens) (UniProt P37231); assay: OT_PPARg_PPARgSRC1_1440: Odyssey Thera (OT) 24-hour Protein-Complementation Assay for Peroxisome Proliferator-activated Receptor Gamma/ SRC-1 Co-activator (AID 2283388);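 note: nuclear to cytoplasmic ratio of reconstituted Venus YFP fluorescence in fixed imaged cells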
Summary of the method: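 Cells carrying the PPARg/SRC-1 fragment-complementation reporter receive compound for 24 hours, are fixed and counterstained with Draq5, then imaged. Increased nuclear relative to cytoplasmic YFP fluorescence above DMSO baseline indicates binding activity.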

[7] = CEETOX_H295R_OHPREG: CeeTox H295R High-throughput Steroidogenesis Assay for OH-Pregnenolone (OHPREG) (AID 2283434; active = hit-call score of the fitted dose curve at least 0.9, where 1 is the maximum; inactive = score below 0.9); details: actives raise or lower the signal
Summary of the method: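 Readout: HPLC-MS/MS of 17alpha-hydroxypregnenolone in medium after 48 h chemical exposure of H295R cells pretreated with forskolin. Values fitted bidirectionally relative to DMSO; chemicals reducing viability to 20–70% were retested after 10-fold dilution.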

[8] = CEETOX_H295R_11DCORT: CeeTox H295R High-throughput Steroidogenesis Assay for 11-Deoxycortisol (11DCORT) (AID 2283432; active = hit-call score of the fitted dose curve at least 0.9, where 1 is the maximum; inactive = score below 0.9;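 for AC50: human adrenal H295R cells prestimulated with 10 µM forskolin for 48 h; 11-deoxycortisol secreted into the medium measured by LC-MS/MS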); details: actives raise or lower the signal
Summary of the method: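 H295R cells; 10 uM forskolin prestim 48 h; compound in 0.1% DMSO 48 h; media extracted with MTBE; 11-deoxycortisol by LC-MS/MS, 7-point standard curve; gain/loss vs DMSO baseline; viability by MTT in same wells.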

Measured: AC50

Chain of Peroxisome proliferator-activated receptor gamma (Homo sapiens) (P37231 whole entry, looked up, the tested form may be a part): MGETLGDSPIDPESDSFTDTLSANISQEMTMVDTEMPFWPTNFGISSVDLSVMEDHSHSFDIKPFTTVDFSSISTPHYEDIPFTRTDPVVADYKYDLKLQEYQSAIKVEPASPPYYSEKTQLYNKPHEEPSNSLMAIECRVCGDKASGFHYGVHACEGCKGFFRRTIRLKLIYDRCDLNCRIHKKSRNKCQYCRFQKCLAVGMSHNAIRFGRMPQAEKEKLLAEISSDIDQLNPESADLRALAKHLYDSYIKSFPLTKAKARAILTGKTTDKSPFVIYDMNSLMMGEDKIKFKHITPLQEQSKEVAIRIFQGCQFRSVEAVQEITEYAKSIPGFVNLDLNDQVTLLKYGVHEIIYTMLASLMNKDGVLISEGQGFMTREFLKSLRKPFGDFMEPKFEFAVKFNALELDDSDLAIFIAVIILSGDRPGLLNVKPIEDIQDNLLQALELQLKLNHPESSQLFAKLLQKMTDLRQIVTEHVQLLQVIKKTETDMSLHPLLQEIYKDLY
Chain of Retinoic acid receptor RXR-alpha (Homo sapiens) (P19793 whole entry, looked up, the tested form may be a part): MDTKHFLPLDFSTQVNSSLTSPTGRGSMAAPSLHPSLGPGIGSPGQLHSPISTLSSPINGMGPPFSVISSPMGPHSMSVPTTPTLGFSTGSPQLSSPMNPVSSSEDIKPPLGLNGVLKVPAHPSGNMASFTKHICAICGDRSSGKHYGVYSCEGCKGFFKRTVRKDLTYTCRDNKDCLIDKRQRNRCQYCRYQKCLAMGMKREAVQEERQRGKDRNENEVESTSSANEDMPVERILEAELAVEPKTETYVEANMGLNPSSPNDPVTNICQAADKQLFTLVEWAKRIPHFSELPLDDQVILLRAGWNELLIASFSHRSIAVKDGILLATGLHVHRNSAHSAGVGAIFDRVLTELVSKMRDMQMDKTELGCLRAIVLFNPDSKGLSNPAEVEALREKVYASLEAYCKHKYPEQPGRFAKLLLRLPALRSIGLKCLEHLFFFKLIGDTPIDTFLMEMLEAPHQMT
Chain of Estrogen receptor (Homo sapiens) (P03372 whole entry, looked up): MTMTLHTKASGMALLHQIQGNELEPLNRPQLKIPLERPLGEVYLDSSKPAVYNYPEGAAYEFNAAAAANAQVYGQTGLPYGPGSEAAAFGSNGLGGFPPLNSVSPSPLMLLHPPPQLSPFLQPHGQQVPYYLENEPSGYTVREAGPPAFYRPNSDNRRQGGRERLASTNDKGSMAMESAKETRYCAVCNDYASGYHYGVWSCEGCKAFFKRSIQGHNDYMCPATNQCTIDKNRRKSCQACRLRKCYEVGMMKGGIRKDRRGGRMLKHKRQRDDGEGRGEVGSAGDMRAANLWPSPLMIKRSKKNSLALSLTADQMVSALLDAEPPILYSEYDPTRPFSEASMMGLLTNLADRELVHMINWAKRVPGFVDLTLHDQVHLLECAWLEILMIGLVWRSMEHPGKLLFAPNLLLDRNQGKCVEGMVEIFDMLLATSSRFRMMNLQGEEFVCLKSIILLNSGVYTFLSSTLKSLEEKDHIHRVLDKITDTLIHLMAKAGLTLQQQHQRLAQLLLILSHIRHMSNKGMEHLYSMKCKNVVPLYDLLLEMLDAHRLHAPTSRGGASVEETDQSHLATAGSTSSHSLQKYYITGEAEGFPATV

CO/N=C(/C(=O)OC)c1ccccc1COc1ccccc1C
active: [1] 21.2 µM

CCNc1nc(Cl)nc(NC(C)(C)C)n1
inactive: [1]

CCC1(c2ccccc2)C(=O)N=C(O)NC1=O (stereo unspecified)
inactive: [2] | [3] | [4] | [5] | [6]

Cc1cccc(N)c1
inactive: [2] | [5] | [6] | [7]

c1ccc2c(c1)sc1ccccc12
inactive: [2] | [5] | [6]

CCOS(=O)(=O)OCC
inactive: [2] | [4] | [5] | [6]

O=C(O)CF
inactive: [2] | [3] | [5] | [6]

CCOP(=S)(NC(C)C)Oc1ccccc1C(=O)OC(C)C (stereo unspecified)
active: [8] 12.8 µM
inactive: [7]

COP(N)(=S)OC
inactive: [8] | [7] | [1]

CC(C)(C)c1ccc(O)cc1
inactive: [3] | [4] | [5] | [6] | [7]

CCOP(=S)(OCC)SCn1nnc2ccccc2c1=O
inactive: [8] | [7]

c1cc2c3c(cccc3c1)CC2
inactive: [2] | [3] | [4] | [5] | [6]

CC1(C)CN=C(NN=C(/C=C/c2ccc(C(F)(F)F)cc2)/C=C/c2ccc(C(F)(F)F)cc2)NC1
inactive: [2] | [5] | [6]

c1ccc(OP(Oc2ccccc2)Oc2ccccc2)cc1
not listed: [1]
inactive: all other assays above

CN(C)C(=O)Cl
inactive: [2] | [3] | [5] | [6]

ClC(Cl)c1ccccc1
inactive: [2] | [3] | [5] | [6]

O=[N+]([O-])c1ccccc1
inactive: [2] | [3] | [4] | [5] | [6]

COC(N)=O
inactive: [2] | [4] | [5] | [6]

Nc1cc2c3c(c1)C(c1ccccc1)=N[C@@H](NC(=O)c1cccnc1)C(=O)N3CC2
active: [3] 50 µM | [8] 62 µM | [7] 27.6 µM
not listed: [1]
inactive: all other assays above

Oc1ccc(I)cc1
inactive: [8] | [7]

c1ccc2c(c1)Nc1ccccc1S2
active: [7] 6.86 µM and 2.55 µM
inactive: [2] | [3] | [4] | [5] | [6] | [7]

O=C(O)C(Cl)Cl
inactive: [2] | [3] | [4] | [5] | [6]

Nc1ccc([N+](=O)[O-])cc1Cl
inactive: [8] | [7] | [1]

CC(=O)c1ccc(-c2ccccc2)cc1
active: [1] 50 µM
inactive: [8] | [7]

CC(Cc1ccc(OCC(=O)O)cc1)NCC(O)c1csc(C(F)(F)F)n1 (stereo unspecified)
inactive: [2] | [3] | [4] | [5] | [6]

Cc1ccc(O)cc1C
inactive: [2] | [3] | [4] | [7]

ClC(Cl)=C(c1ccc(Cl)cc1)c1ccccc1Cl
inactive: [8] | [7] | [1]

COCCOCCO
inactive: [2] | [3] | [4] | [5] | [6]

CCOP(=S)(Oc1ccc([N+](=O)[O-])cc1)c1ccccc1 (stereo unspecified)
active: [2] 18.4 µM
not listed: [1] | [8]
inactive: all other assays above

CSC(C)(C)C=NO
inactive: [2] | [3] | [5] | [6]

Nc1ccc2ccccc2c1
not listed: [1] | [8]
inactive: all other assays above

CCCCOCCOP(=O)(OCCOCCCC)OCCOCCCC
not listed: [1]
inactive: all other assays above

[N-]=[N+]=[N-]
inactive: [2] | [5] | [6]

CC(C)Nc1ccc(Nc2ccccc2)cc1
inactive: [8] | [7]

N#Cc1c(-c2ccc(Cl)cc2)[nH]c(C(F)(F)F)c1Br
active: [8] 0.37 µM
inactive: [7] | [1]

CCOC(=O)c1ccccc1C(=O)OCC
inactive: [2] | [3] | [4] | [5] | [6]

CCCCOCC1CO1 (stereo unspecified)
inactive: [2] | [3] | [4] | [5] | [6]

CC(Cl)(Cl)C(=O)O
inactive: [2] | [3] | [4] | [5] | [6]
